{"source": "the supplement of paper PMC11732987", "about": "“Enantioselective OTUD7B fragment discovery through chemoproteomics screening and high-throughput optimisation” (Communications Chemistry, 2025)", "test_in_all_cases": "log2 ratio of Biotin-Ahx-Ub-VS probe labelling (fragment/DMSO); higher = less target engagement (more negative = stronger competition), active = hit call of the paper (q ≤ 0.05, log2 ratio ≤ -1)", "settings_in_all_cases": "compound concentration: 200 uM; treatment time: 3 h", "key": {"[1]": {"target": "T1, OTUD6B (UniProt Q8N6M0)", "T1 sequence (whole entry)": "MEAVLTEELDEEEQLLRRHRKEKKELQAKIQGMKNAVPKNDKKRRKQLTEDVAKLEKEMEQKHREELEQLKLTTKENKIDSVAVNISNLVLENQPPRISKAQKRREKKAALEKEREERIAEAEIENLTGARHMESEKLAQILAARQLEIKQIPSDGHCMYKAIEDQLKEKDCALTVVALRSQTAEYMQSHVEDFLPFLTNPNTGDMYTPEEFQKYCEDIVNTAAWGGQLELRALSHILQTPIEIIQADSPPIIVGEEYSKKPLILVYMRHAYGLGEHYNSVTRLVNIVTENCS", "how_it_was_run": "(§1)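 HEK293T lysate in Tris/CHAPS/IGEPAL buffer with protease inhibitors (495 µg per sample) was given fragment at 200 µM or vehicle for 3 h, in triplicate. It then received Biotin-Ahx-Ub-VS at 0.5 µM final for 1 h. Labelled DUBs were NeutrAvidin-enriched, digested with LysC and trypsin, and run by diaPASEF LC-MS/MS. Values are average log2 fragment/vehicle ratios by unpaired t-test on global-median-normalised Spectronaut quantities of proteins with ≥2 unique peptides.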"}, "[2]": {"target": "T2, OTUD7B (UniProt Q6GQQ9)", "T2 sequence (whole entry)": "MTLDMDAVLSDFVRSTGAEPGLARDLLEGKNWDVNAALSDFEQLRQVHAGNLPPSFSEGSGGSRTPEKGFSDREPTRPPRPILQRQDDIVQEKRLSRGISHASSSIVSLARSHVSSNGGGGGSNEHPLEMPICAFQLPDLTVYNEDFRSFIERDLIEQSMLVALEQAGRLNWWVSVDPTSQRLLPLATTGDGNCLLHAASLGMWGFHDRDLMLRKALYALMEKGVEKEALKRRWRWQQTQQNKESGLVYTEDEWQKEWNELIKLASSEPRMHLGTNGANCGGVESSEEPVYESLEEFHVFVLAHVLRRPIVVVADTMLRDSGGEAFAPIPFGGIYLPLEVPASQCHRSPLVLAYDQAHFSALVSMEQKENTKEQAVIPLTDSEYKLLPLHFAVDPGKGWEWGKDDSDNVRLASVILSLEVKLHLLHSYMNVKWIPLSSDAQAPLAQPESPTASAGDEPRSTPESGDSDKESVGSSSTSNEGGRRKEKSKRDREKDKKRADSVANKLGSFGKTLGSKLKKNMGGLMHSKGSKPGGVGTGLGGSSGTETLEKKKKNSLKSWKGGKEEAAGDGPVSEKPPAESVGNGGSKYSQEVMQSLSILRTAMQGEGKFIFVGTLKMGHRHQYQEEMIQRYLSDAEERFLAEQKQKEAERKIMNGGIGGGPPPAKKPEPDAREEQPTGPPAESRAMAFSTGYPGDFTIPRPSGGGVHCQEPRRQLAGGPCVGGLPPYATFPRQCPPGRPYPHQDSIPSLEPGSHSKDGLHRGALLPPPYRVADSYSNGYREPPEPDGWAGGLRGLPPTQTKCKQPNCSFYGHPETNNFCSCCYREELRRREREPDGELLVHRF", "how_it_was_run": "as §1"}, "[3]": {"target": "PRPF8 (UniProt Q6P2Q9)", "how_it_was_run": "as §1"}, "[4]": {"target": "T3, PSMD7 (UniProt P51665)", "T3 sequence (whole entry)": "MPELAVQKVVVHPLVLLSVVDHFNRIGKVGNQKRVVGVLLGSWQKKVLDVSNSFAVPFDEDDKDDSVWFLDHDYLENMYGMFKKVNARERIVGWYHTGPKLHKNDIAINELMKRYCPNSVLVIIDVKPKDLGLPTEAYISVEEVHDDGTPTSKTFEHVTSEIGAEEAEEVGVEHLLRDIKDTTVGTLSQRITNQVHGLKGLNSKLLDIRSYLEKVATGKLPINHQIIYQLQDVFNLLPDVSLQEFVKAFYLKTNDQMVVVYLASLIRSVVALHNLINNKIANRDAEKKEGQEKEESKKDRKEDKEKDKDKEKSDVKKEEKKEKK", "how_it_was_run": "as §1"}, "[5]": {"target": "UCHL1 (UniProt P09936)", "sequence (P09936 whole entry, looked up)": "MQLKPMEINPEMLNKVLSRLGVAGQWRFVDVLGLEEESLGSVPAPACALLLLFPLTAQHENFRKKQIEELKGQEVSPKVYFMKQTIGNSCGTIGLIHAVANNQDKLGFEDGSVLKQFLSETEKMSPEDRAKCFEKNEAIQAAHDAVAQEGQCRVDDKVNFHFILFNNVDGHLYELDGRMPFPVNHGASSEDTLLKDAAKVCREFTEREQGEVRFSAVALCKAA", "how_it_was_run": "as §1"}, "[6]": {"target": "T4, UCHL3 (UniProt P15374)", "T4 sequence (whole entry)": "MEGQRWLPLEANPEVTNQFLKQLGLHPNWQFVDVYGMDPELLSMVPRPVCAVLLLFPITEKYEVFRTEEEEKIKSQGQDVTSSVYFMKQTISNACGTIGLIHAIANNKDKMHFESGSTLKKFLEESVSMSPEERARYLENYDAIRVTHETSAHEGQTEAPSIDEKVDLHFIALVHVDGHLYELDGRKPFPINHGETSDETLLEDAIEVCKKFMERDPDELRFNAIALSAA", "how_it_was_run": "as §1"}, "[7]": {"target": "T5, UCHL5 (UniProt Q9Y5K5)", "T5 sequence (whole entry)": "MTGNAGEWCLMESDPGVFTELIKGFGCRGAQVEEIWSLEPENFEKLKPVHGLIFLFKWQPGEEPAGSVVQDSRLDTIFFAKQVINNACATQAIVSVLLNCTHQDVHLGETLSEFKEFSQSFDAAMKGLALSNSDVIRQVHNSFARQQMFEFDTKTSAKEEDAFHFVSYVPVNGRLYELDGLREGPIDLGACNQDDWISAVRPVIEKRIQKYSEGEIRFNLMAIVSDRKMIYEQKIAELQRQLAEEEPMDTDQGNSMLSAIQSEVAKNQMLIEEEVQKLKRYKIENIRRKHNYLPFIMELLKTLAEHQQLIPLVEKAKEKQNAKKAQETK", "how_it_was_run": "as §1"}, "[8]": {"target": "USP10 (UniProt Q14694)", "sequence (Q14694 whole entry)": "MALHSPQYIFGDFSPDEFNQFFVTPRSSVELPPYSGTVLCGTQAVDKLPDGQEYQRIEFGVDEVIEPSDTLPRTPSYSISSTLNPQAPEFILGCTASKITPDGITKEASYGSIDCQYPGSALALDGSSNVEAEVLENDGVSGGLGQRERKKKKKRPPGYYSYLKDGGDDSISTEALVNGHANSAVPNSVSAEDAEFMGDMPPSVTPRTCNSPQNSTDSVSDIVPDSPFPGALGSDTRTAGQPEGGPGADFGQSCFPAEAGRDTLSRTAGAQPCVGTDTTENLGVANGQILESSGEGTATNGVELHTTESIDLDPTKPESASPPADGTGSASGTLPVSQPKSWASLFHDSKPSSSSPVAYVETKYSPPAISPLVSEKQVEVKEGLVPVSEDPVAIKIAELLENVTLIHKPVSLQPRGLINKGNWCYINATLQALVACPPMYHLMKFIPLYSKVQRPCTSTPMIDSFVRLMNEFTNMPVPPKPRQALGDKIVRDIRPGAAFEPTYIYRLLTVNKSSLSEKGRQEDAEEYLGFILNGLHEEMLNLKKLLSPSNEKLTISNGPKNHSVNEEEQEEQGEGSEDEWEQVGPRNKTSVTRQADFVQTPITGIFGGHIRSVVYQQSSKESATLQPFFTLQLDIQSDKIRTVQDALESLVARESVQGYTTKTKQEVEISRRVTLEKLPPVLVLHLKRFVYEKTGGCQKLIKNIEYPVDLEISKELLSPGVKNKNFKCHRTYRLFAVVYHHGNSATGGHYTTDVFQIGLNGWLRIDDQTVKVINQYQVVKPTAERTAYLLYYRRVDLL", "how_it_was_run": "as §1"}, "[9]": {"target": "T6, USP15 (UniProt Q9Y4E8)", "T6 sequence (whole entry)": "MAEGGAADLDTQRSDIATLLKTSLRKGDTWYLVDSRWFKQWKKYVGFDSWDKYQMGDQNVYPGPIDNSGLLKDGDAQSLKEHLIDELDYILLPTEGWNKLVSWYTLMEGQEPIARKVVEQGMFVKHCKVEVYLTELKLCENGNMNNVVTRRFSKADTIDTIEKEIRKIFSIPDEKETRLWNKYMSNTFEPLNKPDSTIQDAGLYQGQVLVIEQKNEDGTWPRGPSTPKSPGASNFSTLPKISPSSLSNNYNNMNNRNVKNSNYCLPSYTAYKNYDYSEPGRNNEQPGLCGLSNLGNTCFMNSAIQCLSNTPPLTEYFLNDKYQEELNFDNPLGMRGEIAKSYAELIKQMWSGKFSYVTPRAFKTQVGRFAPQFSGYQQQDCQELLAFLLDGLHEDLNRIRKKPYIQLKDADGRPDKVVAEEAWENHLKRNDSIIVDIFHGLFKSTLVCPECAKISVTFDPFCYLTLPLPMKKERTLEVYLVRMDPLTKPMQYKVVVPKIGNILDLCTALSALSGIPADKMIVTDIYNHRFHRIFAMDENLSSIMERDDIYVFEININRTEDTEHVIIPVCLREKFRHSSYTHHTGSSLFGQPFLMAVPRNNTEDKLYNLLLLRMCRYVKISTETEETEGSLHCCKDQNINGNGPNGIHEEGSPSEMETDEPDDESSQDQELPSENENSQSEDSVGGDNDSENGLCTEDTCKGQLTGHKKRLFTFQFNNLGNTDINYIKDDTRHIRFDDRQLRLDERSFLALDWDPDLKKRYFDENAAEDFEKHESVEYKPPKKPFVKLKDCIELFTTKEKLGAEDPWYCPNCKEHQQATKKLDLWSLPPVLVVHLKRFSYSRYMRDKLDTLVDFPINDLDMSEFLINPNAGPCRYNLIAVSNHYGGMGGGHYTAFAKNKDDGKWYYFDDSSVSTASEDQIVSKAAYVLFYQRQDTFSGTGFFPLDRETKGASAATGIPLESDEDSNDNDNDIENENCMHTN", "how_it_was_run": "as §1"}, "[10]": {"target": "USP16 (UniProt Q9Y5T5)", "sequence (Q9Y5T5 whole entry, looked up)": "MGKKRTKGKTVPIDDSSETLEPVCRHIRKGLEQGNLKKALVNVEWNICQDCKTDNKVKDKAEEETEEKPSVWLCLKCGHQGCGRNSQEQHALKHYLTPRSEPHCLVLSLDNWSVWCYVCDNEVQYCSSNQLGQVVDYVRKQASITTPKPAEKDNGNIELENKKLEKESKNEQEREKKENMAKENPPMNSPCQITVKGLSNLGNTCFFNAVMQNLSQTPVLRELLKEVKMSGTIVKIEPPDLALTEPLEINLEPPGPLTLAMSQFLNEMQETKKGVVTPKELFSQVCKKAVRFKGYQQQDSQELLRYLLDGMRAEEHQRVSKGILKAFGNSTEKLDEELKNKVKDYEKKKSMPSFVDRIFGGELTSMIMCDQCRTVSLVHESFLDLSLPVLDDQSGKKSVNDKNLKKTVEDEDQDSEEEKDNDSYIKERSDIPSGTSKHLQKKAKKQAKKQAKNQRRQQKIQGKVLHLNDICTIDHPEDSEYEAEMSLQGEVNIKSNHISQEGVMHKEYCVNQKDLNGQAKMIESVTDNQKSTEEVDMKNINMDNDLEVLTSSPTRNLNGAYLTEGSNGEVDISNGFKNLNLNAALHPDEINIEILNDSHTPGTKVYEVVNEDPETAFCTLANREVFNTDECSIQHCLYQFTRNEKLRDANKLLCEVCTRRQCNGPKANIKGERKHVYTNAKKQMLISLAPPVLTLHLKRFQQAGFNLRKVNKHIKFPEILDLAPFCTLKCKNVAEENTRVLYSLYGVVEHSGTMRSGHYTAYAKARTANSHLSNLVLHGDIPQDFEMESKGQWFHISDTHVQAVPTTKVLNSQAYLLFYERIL", "how_it_was_run": "as §1"}}, "note": "Unmarked numbers belong to inactive results.", "data": [{"compound": "Cc1c(NC(=O)CCl)c(=O)n(-c2ccccc2)n1C", "values": [{"measurement": "log2 ratio of Biotin-Ahx-Ub-VS probe labelling", "setting": "[1]", "result": -0.0267}, {"measurement": "log2 ratio of Biotin-Ahx-Ub-VS probe labelling", "setting": "[2]", "result": -0.0828}, {"measurement": "log2 ratio of Biotin-Ahx-Ub-VS probe labelling", "setting": "[3]", "result": 0.192}, {"measurement": "log2 ratio of Biotin-Ahx-Ub-VS probe labelling", "setting": "[4]", "result": -0.0588}, {"measurement": "log2 ratio of Biotin-Ahx-Ub-VS probe labelling", "setting": "[5]", "result": "-1.04 (active)"}, {"measurement": "log2 ratio of Biotin-Ahx-Ub-VS probe labelling", "setting": "[6]", "result": 0.0974}, {"measurement": "log2 ratio of Biotin-Ahx-Ub-VS probe labelling", "setting": "[7]", "result": -0.143}, {"measurement": "log2 ratio of Biotin-Ahx-Ub-VS probe labelling", "setting": "[8]", "result": -0.099}, {"measurement": "log2 ratio of Biotin-Ahx-Ub-VS probe labelling", "setting": "[9]", "result": -0.102}, {"measurement": "log2 ratio of Biotin-Ahx-Ub-VS probe labelling", "setting": "[10]", "result": -0.462}]}]}
